# Compounds with a hit are over-represented: about 0.32% of the library has one in this group of screens.
# Menin MLL FP TR – inhibitors of human menin-MLL interaction, mutant MLL peptide. O00255. Menin + Texas Red MLL mutant peptide, fluorescence polarization. Potency, µM (doses to about 61.6 µM), for the others: at the highest dose FP activity change, negative = inhibition, usual class: inhibitors. 0.23% of 270,000 active; active means well fitted inhibition curve with a large enough effect in the polarisation, with a control signal flat, not every such curve was filed as active; inconclusive means small, poorly fitted or top-dose-only effect, or effect the other way, or a change in a side signal; inactive means no such curve, though single readings can be large or run the other way; the % refers to the polarisation; further: potency means the concentration at half of the fitted maximal effect; % of control where 0% means no effect
# TRPV1 potentiator – potentiators of human vanilloid receptor 1 (TRPV1). TRPV1-expressing cells, Fluo-8 calcium influx, capsaicin EC20 potentiation. potentiation, % at 8.33 µM. 0.02% of 320,000 active; in the data active means potentiation above about 80%; inconclusive means between about 30% and that limit; further: 0% is about no effect
#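 TRPV1-expressing cells were cultured overnight at 35.5C and loaded with Fluo-8 calcium dye for 40 to 90 min at room temperature. After a 10 s baseline, compound was added and calcium influx was read kinetically for 3 min (ex 480/em 520 nm).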
# TRPV1 ag – agonists of human vanilloid receptor 1 (TRPV1) | AID 540275 | Q8NER1 | TRPV1-expressing cells, Fluo-8 calcium influx, agonist mode | 0.19% of 320,000 active | activation, % at 8.33 µM; in the data active means activation above about 80%; inconclusive means between about 30% and that limit; further: 0% is about no effect
#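 Fluo-8 calcium influx in TRPV1-expressing cells, kinetic read (ex 480/em 520 nm). Compound added and read 3 min for agonist activity, followed by capsaicin at EC20 final and 2 min further read for enhancement.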
# Menin-MLL FL inh – menin-MLL binding inhibition, fluorescein peptide | Fluorescence polarization, fluorescein-MLL peptide displacement from menin | FP activity change, % at 61.4 µM | 290,000 tested, under 10 active; active means well fitted curve in the direction sought with a large enough effect in the polarisation, not every such curve was filed as active; inconclusive means small, poorly fitted or top-dose-only effect, or effect the other way, or a change in a side signal; inactive means no such curve, though single readings can be large or run the other way; the % refers to the polarisation; further: % of control where 0% means no effect
# CXXC DNA block – inhibitors of human MLL CXXC domain-DNA interaction; Q03164; MLL-CXXC / FITC-HOXA9 DNA fluorescence polarization; Potency, µM (series often up to 115 µM), for inactives: top-dose activity change, negative = inhibition, most hits filed as inhibitors; 0.037% of 290,000 active; active means well fitted inhibition curve with a large enough effect in the polarisation, with a control signal flat, not every such curve was filed as active; inconclusive means small, poorly fitted or top-dose-only effect, or effect the other way, or a change in a side signal; inactive means no such curve, though single readings can be large or run the other way; the % refers to the polarisation; further: potency means the concentration at half of the fitted maximal effect
#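 Steps: dispense CXXC domain solution (7 uM) → pin compounds or unlabeled HOX-A9 DNA control → 5 min ambient → add FLSN-HOX-A9 solution (50 nM) → spin → 30 min ambient → fluorescence polarization. Tris pH 7.5/NaCl/DTT/BSA buffer.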
# Starred values were filed as active, the others as inactive; ? = inconclusive; nt = no result given; ! = a repeat was not active.
SMILES,Menin MLL FP TR,TRPV1 potentiator,TRPV1 ag,Menin-MLL FL inh,CXXC DNA block
COC(=O)c1cc2c(-c3ccccc3)c(C)c3ccccn3c-2c1C(=O)OC,35.5µM*,-0.2,7.7,?,-1.2%
C/C=C/C1=CC2=CC(=O)C(C)(OC(=O)c3c(C)cc(O)cc3O)C(=O)C2=CO1 (configuration not stated),9.2%,nt,nt,?,nt
CCCCc1nc(N2CCN(C(=O)c3ccco3)CC2)c(C#N)c2c1CCCC2,nt,-26.7,86.4*,nt,4.6%
CC(C)c1ccc(NC(=O)N2CCC(c3nc4ccccc4o3)CC2)cc1,-14.5%,-15.5,96.6*,3.4,2.6%
CCN(CC)c1ccc(C=Nc2ccc(N(C)C)cc2)c(O)c1,20µM*,6.3,3.5,?,?
O=C(/C=C/c1ccc(I)cc1)c1ccc(B(O)O)cc1,5.8%,nt,nt,1.9,nt
O=C1CC[C@@H](C(=O)N[C@@H](Cc2cnc[nH]2)C(=O)N[C@@H](Cc2c[nH]c3ccccc23)C(=O)N[C@@H](CO)C(=O)N[C@@H](Cc2ccc(O)cc2)C(=O)O)N1,10.0%,nt,nt,7.1,nt
O=c1oc2c(O)cccc2cc1-c1nc2ccccc2[nH]1,?,-0.3,85.0*,?,?
O=C(O)CC/C=C\CC[C@@H]1[C@@H](N2CCCCC2)[C@@H](O)C[C@@H]1OCc1ccc(-c2ccccc2)cc1,0.8%,nt,nt,2.5,6.4%
COc1cccc(CNC(=S)Nc2ccc(Cl)cc2C)c1,15.1%,-23.3,80.6*,0.2,-10.7%
CC(=O)Nc1cccc(Nc2nc(-c3ccccc3F)nc3ccccc23)c1,?,-15.2,96.2*,1.4,5.8%
Nc1nc2[nH]cc(CCc3ccc(C(=O)NC(CCC(=O)O)C(=O)O)cc3)c2c(=O)[nH]1 (configuration not stated),-2.1%,nt,nt,2.5,8.2%
COc1cc2nc(SCc3ccc(Cl)cc3Cl)n(Cc3cccs3)c(=N)c2cc1OC,39.8µM*,28.7,-5.9,0.5,21.5%
N#Cc1c(N)nc2c3c(sc(=N)c2c1N)NC(=O)CC3c1ccccc1 (configuration not stated),22.4µM*,8.3,-2.6,9.2,17.0%
Cc1ccc(C(=O)Nc2ccc(S(=O)(=O)N3CCOCC3)cc2)cc1C,54.1%,-11.6,82.2*,-7.6,-6.6%
Cc1nc2c([nH]1)c(=O)n(C)c(=O)n2Cc1ccco1,15.8µM*!,nt,nt,?,9.4%
Cc1cc(C(=O)N/N=C/c2cccc([N+](=O)[O-])c2)c(C)n1-c1ccccc1,16.0%,5.9,89.3*,3.8,2.1%
O=C(Nc1ccc(Cl)cc1)N1CCOCC1,14.3%,-11.3,?,-1.2,6.8%
N#CC1(C#N)C(c2ccccc2)OC23CCCCC2C1(C#N)C(=N)O3 (configuration not stated),-10.2%,2.1,-1.3,?,?
CCCCC(=O)NC(NC(=S)N1CCOCC1)C(Cl)(Cl)Cl (configuration not stated),nt,2.9,-2.9,1.1,11.6%
C=CCC1(O)CCOc2ccccc21 (configuration not stated),0.7%,nt,nt,-4.8,nt
CCOc1ccc(C=C2SC(=O)N(CCN)C2=O)cc1,-1.2%,nt,nt,-11.0,nt
N#Cc1c(N)nc2c3c(sc(=N)c2c1N)NC(=O)CC3c1c(F)cccc1Cl (configuration not stated),?,-2.6,-2.6,10.0,4.7%
O=C(Nc1cccnc1)c1cc2c(ccc3ccccc32)o1,8.0%,-18.7,?,-0.2,-1.2%
O=C1c2cccc3c(N4CCCCC4)ccc(c23)C(=O)N1c1ccccn1,-23.5%,-7.8,?,?,?
CCOC(=O)C1=C(c2ccccc2)N=c2s/c(=C\c3ccc(O)cc3)c(=O)n2C1c1cccs1 (configuration not stated),35.5µM*,-14.1,?,?,?
S=C(NCc1ccncc1)Nc1ccc(Cl)cc1Cl,24.5%,-20.0,80.3*,-0.1,37.3%
Cc1c(C(=O)Nc2cccnc2)oc2ccc(Br)cc12,15.7%,8.9,91.5*,-1.6,22.2%
